Source: PubChem BioAssay
This is one part of the list. Calls of active or inactive are those of the source.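 How the source made its calls, unless noted: active means inhibition above the mean plus 3 SD of solvent-only control wells, limit set per screening run (cut at about 16% in these data); inactive means the rest.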

Key:
[1] = STAT3 reporter inhibitors, retest of hits, confirmation, U3A cells, luciferase, luminescence (AID 1265;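 active means inhibition above the hit cutoff computed for the primary STAT3 screen, cut at about 44% in these data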;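 further: 0% = IL-6 plus DMSO and 100% = IL-6 plus nifuroxazide control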); conditions: IL-6 STAT3 luciferase reporter, at 5.7 µM, hits give high values, cell line lacks STAT1
[2] = NF-kB reporter inhibitors in human cells, confirmation, counter-screen for STAT3 inhibitor project, cell-based, HEK293T, luciferase, TNF-alpha stimulus (AID 1308;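 active means inhibition above the mean of solvent-only control wells plus 3 SD, cutoff set per campaign, cut at about 13% in these data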;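 further: 0% = TNF-alpha with DMSO and 100% = TNF-alpha with MG high control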); conditions: TNF-alpha induced, at 5.7 µM, hits give high values
[3] = STAT1 reporter inhibitors, IFN-gamma induced, confirmation, counter-screen for STAT3 inhibitor project, cell-based, NIH 3T3, luciferase luminescence (AID 1317); conditions: NIH 3T3 STAT1-luciferase reporter, at 5.7 µM, hits give high values;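 further: 0% = DMSO with IFN-gamma and 100% = nifuroxazide control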
[4] = target: Photoreceptor-specific nuclear receptor (Homo sapiens) (UniProt Q9Y5X4); assay: NR2E3 agonist confirmation in cells, cell-based, luminescence, CHO-S two-hybrid (AID 624378;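 active means average inhibition above a cutoff equal to the mean inhibition of all tested compounds plus one SD, cut at about 70% in these data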;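 further: 0% = DMSO in NR2E3 cells and 100% = DMSO in cells lacking NR2E3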); conditions: CHO-S mammalian two-hybrid NR2E3-NCOR, luciferase luminescence; at 3.98 µM; hits give high values
Chain of Photoreceptor-specific nuclear receptor (Homo sapiens) (Q9Y5X4 whole entry, looked up, the tested form may be a part): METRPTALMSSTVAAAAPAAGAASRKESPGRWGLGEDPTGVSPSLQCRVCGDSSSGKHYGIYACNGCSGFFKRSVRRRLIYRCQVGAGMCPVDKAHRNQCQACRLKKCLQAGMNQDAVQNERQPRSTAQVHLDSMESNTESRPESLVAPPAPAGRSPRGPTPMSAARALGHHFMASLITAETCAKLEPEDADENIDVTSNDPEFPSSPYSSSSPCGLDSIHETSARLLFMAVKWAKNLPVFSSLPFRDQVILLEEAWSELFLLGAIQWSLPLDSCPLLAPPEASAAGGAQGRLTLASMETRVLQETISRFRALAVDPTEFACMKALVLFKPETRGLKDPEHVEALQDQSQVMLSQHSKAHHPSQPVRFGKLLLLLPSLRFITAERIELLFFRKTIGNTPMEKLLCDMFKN

[5] = GAL4-VP16 reporter modulators, confirmation, counter-screen for NR2E3 agonist project, cell-based, luminescence, CHO-S, high throughput (AID 624379;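 active means mean inhibition above a cutoff equal to the average over all tested compounds plus one standard deviation, cut at about 70% in these data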;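 further: 0% = DMSO with VP16-transfected cells and 100% = DMSO with cells lacking VP16; higher means less reporter light so more repression of VP16 activity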); conditions: CHO-S GAL4-VP16 luciferase reporter, at 3.98 µM, hits give high values
[6] = Gal4-VP16 luciferase reporter inhibitors, counter-screen for COUP-TFII antagonist project, cell-based, luminescence, HEK293 (AID 687007; in the data active means inhibition above about 13%); conditions: at 8.5 µM, hits give high values
[7] = target: COUP transcription factor 2 (Homo sapiens) (UniProt P24468); assay: NR2F2 transcriptional activity inhibitors, confirmation, cell-based, luciferase reporter, HEK293, triplicate (AID 687008;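 active means mean inhibition over three repeats above a set limit taken from the earlier primary screen, cut at about 38% in these data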;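 further: 100% = cells given the luciferase reporter alone without the COUP-TF2 vector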); conditions: HEK293 NGFI-A luciferase reporter, luminescence; at 8.5 µM; hits give high values
Chain of COUP transcription factor 2 (Homo sapiens) (P24468 whole entry, looked up): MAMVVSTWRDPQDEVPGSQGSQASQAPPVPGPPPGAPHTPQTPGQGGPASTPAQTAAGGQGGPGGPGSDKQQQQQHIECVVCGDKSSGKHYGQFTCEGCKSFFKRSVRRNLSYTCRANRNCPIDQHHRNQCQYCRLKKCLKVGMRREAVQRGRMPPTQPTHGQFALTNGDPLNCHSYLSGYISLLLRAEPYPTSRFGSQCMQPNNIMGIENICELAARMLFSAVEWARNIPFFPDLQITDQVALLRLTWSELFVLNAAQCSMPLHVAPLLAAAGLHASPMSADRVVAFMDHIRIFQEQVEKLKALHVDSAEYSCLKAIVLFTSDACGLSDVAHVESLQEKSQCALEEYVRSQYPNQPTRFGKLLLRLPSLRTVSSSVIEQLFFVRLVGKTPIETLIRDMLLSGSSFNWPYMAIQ

[8] = target: Peroxisome proliferator-activated receptor gamma (Homo sapiens) (UniProt P37231); assay: agonists of PPARgamma SRC-2 coactivator recruitment, confirmation, biochemical, HTS (AID 1297; in the data active means activation above about 22%;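 further: 0% = vehicle alone and 100% = reference agonist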); conditions: biochemical SRC-2 recruitment by PPARgamma; at 8 µM; hits give high values
Chain of Peroxisome proliferator-activated receptor gamma (Homo sapiens) (P37231 whole entry, looked up): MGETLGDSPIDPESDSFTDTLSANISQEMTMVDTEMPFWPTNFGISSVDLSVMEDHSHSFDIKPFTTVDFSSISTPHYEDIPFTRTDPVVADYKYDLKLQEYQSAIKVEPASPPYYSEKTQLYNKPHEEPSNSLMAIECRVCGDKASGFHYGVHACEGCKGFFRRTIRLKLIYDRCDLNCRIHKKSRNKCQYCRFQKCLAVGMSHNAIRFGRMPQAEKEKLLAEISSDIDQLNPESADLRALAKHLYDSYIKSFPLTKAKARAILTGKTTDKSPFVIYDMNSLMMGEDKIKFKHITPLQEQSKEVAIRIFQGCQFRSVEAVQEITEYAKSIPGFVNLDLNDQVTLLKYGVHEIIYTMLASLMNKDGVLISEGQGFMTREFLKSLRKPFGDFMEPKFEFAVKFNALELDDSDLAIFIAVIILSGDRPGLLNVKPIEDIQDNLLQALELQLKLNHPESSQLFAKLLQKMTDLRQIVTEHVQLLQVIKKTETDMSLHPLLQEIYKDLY

[9] = target: Peroxisome proliferator-activated receptor gamma (Homo sapiens) (UniProt P37231); assay: PPARgamma agonists recruiting SRC-1 coactivator, confirmation, biochemical (AID 1300; in the data active means activation above about 20%;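 further: 0% = vehicle wells and 100% = reference agonist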); conditions: PPARgamma–SRC-1 coactivator recruitment biochemical assay; at 8 µM; hits give high values
[10] = target: Peroxisome proliferator-activated receptor gamma (Homo sapiens) + Nuclear receptor coactivator 3 (Homo sapiens) (UniProt P37231+Q9Y6Q9); assay: PPARgamma-driven SRC-3 coactivator recruitment agonists, confirmation, biochemical (AID 1301; in the data active means activation above about 24%;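 further: 0% = vehicle wells and 100% = reference agonist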); conditions: biochemical PPARgamma-SRC-3 coactivator recruitment, agonist mode; at 8 µM; hits give high values
Chain of Peroxisome proliferator-activated receptor gamma (Homo sapiens) + Nuclear receptor coactivator 3 (Homo sapiens) (P37231 whole entry, looked up, the tested form may be a part): as the sequence (P37231 whole entry, looked up) above
Chain of Peroxisome proliferator-activated receptor gamma (Homo sapiens) + Nuclear receptor coactivator 3 (Homo sapiens) (Q9Y6Q9 whole entry, looked up, the tested form may be a part): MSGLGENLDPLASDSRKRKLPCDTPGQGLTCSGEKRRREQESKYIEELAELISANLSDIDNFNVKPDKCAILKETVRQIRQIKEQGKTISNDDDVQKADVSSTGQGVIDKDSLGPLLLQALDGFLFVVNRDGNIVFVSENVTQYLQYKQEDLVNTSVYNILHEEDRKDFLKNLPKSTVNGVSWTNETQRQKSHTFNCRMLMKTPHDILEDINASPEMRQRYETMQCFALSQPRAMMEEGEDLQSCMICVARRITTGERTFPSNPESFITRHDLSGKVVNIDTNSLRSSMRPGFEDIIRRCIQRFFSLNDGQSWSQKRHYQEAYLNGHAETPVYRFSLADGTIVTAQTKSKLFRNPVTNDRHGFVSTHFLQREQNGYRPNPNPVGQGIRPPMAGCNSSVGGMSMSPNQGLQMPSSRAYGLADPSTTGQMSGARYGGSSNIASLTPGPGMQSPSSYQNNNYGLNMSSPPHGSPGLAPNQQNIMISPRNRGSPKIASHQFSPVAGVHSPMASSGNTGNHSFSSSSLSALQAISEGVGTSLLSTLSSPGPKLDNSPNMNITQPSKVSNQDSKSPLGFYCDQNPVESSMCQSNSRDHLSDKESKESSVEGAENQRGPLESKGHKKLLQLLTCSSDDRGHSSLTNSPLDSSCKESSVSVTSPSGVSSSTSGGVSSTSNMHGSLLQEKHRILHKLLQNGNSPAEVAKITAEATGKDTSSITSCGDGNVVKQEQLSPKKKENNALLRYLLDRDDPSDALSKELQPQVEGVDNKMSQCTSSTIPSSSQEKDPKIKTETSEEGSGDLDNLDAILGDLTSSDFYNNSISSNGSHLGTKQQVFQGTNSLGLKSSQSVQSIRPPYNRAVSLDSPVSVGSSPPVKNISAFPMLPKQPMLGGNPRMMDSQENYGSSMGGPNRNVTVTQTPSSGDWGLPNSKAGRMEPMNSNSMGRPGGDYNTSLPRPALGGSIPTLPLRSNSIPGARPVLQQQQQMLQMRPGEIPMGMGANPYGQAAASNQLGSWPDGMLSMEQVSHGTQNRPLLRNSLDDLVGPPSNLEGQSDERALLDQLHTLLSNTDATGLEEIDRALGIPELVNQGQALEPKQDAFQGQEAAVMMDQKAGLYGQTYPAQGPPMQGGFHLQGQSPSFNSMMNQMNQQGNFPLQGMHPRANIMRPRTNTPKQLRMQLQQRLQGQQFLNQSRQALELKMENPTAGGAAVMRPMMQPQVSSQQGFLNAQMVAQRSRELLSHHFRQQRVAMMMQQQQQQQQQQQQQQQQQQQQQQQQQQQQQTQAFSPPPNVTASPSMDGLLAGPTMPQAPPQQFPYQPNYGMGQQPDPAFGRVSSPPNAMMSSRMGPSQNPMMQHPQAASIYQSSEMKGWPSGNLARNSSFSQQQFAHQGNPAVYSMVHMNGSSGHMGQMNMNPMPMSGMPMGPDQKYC

[11] = target: Nuclear receptor coactivator 3 (Homo sapiens) (UniProt Q9Y6Q9); assay: SRC3 coactivator transcriptional activity inhibitors, confirmation, cell-based, luminescence, quadruplicate (AID 588792;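 active means mean inhibition over 43.08%, the solvent-only control mean plus 3 SD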;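 further: 0% = DMSO treated cells and 100% = gossypol at 36 µM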); conditions: HEK293 GAL4-SRC3 luciferase reporter, at 3.6 µM, hits give high values
Chain of Nuclear receptor coactivator 3 (Homo sapiens) (Q9Y6Q9 whole entry, looked up, the tested form may be a part): as above

[12] = tested on: transactivating tegument protein VP16 (Human herpesvirus 1), Gal4-VP16 luciferase reporter; assay: VP16 transactivation inhibitors, counter-screen for SRC3 inhibitor project, cell-based, luminescence, high throughput (AID 588794; in the data active means inhibition above about 30%); conditions: mammalian cells, VP16-driven luciferase reporter luminescence; at 3.6 µM; hits give high values
[13] = target: Oxysterols receptor LXR-beta (Homo sapiens) (UniProt P55055); assay: LXR agonists, Gal4 luciferase reporter, confirmation, counter-screen for hcDAF-12 agonist project, cell-based, luminescence, HEK293, H. contortus campaign (AID 743027;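 active means mean percent activation of the reporter above a cutoff set as the average over tested compounds plus their standard deviation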); conditions: HEK293 Gal4-LXR tk-luc reporter, 24 h, at 6.8 µM, hits give high values, normalized: DMSO 0%, positive control 100%
Chain of Oxysterols receptor LXR-beta (Homo sapiens) (P55055 whole entry, looked up, the tested form may be a part): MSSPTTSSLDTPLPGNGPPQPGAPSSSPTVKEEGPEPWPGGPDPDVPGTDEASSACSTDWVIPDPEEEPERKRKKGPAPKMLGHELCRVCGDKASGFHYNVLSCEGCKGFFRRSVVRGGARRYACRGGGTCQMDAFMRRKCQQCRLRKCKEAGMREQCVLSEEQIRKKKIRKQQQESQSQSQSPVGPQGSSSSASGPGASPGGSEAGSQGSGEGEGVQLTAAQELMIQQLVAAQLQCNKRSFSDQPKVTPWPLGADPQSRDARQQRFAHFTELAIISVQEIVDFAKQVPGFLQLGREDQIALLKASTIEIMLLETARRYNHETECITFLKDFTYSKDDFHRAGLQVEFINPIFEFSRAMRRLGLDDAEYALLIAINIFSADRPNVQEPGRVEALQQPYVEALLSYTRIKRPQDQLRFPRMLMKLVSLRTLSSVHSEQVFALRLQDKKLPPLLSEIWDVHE

[14] = tested on: Nuclear hormone receptor DAF-12 (Haemonchus contortus); assay: H. contortus DAF-12 receptor agonists, confirmation, cell-based, luminescence, HEK293, lit1-tk-luc, triplicate (AID 743032;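 active means mean activation across triplicate tests above the threshold derived from the earlier primary screen, cut at about 5.5% in these data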;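 further: 0% = DMSO only wells and 100% = 3 µM Δ7-dafachronic acid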); conditions: HEK293 hcDAF-12 lit1-tk-luc reporter, at 6.8 µM, hits give high values, % of Δ7-dafachronic acid response
[15] = tested on: DAF-12 nuclear receptor (Heterodera glycines), GAL4-LBD fusion; assay: H. glycines DAF-12 receptor agonists, confirmation, cell-based, luminescence, HEK293, GAL4-LBD fusion (AID 743050;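 active means mean activation over triplicate wells above the hit cutoff derived from the earlier primary screen, cut at about 11% in these data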;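 further: 0% = DMSO low control and 100% = 2 mM sodium butyrate high control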); conditions: HEK293 GAL4-hgDAF12 luciferase reporter, agonist mode; at 6.8 µM; hits give high values; percent of butyrate response
[16] = target: Oxysterols receptor LXR-beta (Homo sapiens) (UniProt P55055); assay: LXR agonists, Gal4 luciferase reporter, confirmation, counter-screen for hgDAF-12 agonist project, cell-based, luminescence, HEK293, H. glycines campaign (AID 743051;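 active means mean activation of the triplicate above a set limit carried over from the primary screen, none filed active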); conditions: 24 h, at 6.8 µM, hits give high values
[17] = target: Receptor-interacting serine/threonine-protein kinase 2 (Homo sapiens) (UniProt O43353); assay: NOD2-RIPK2 binding disruptors, retest, confirmation, fluorescence, CHO cells, BLA complementation, triplicate (AID 624370;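 active means mean inhibition across replicates above a set limit taken from the earlier primary screen, cut at about 21% in these data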;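 further: 0% = DMSO-only wells and the high end = clavulanate BLA-blocked wells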); conditions: CCF4 FRET, at 4.98 µM, hits give high values
[18] = beta-lactamase reporter inhibitors in CHO cells, confirmation, artefact control for NOD2-RIPK2 interaction inhibitor project, cell-based, CHO-K1 CMV-bla, CCF4 FRET, fluorescence (AID 624371;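 active means mean inhibition above the low-control mean inhibition plus three low-control SD, cut at about 11% in these data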;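 further: 0% = DMSO only wells and 100% = clavulanate high control wells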); conditions: CCF4 FRET ratio, counterscreen, at 4.98 µM, hits give high values
[19] = target: Nuclear receptor coactivator 1 (Homo sapiens) (UniProt Q15788); assay: SRC1 coactivator transcriptional activity inhibitors, confirmation, cell-based, luminescence, quadruplicate (AID 588820;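 active means mean inhibition above 46.68%, the untreated control wells mean plus 3 SD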;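 further: 0% = DMSO wells and 100% = gossypol 36 µM treated wells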); conditions: HEK293 GAL4-SRC1 luciferase reporter, at 3.6 µM, hits give high values
[20] = VP16 transactivation inhibitors, counter-screen for SRC1 inhibitor project, cell-based, luminescence, high throughput (AID 588824; in the data active means inhibition above about 25%); conditions: cell-based VP16 transactivation luciferase luminescence; at 3.6 µM; hits give high values
[21] = StAR promoter reporter inhibitors, counter-screen for LRH-1 inverse agonist project, cell-based, luminescence, high throughput (AID 651611; in the data active means inhibition above about 28%); conditions: StAR promoter luciferase reporter counterscreen, at 3.6 µM, hits give high values
[22] = target: Nuclear receptor subfamily 5 group A member 2 (Homo sapiens) (UniProt O00482); assay: LRH-1 (NR5A2) inverse agonists, retest, confirmation, cell-based, luminescence (AID 651613; in the data active means inhibition above about 42%;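 further: HEK293T cells co-transfected with LRH-1 and StAR promoter luciferase reporter; 0% = vehicle wells and 100% = parental cells lacking receptor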); conditions: cell-based LRH-1 luciferase reporter, inverse agonism; at 3.6 µM; hits give high values
Chain of Nuclear receptor subfamily 5 group A member 2 (Homo sapiens) (O00482 whole entry, looked up): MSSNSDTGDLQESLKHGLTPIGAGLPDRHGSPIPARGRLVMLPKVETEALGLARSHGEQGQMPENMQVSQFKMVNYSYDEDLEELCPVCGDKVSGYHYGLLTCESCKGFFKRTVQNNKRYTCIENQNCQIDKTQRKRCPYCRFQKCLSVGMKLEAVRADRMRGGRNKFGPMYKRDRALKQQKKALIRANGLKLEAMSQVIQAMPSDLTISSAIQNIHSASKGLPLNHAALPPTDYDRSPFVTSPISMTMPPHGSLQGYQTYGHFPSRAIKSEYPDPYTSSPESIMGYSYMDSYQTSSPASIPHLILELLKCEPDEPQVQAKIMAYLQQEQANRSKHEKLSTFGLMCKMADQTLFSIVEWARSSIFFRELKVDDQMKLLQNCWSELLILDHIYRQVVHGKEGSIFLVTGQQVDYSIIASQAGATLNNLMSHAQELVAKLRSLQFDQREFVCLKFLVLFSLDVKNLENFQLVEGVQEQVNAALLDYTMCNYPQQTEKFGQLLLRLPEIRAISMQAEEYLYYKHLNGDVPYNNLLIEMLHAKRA

[23] = target: Steroidogenic factor 1 (Homo sapiens) (UniProt Q13285); assay: SF1 (NR5A1) inverse agonists, counter-screen for LRH-1 inverse agonist project, cell-based, luminescence, high throughput (AID 651614; in the data active means inhibition above about 44%;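 further: cells cotransfected with StAR promoter reporter and SF1 expression vector; 0% = vehicle on cells with receptor and 100% = vehicle on cells lacking receptor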); conditions: cell-based SF1 luciferase reporter, at 3.6 µM, hits give high values
Chain of Steroidogenic factor 1 (Homo sapiens) (Q13285 whole entry, looked up, the tested form may be a part): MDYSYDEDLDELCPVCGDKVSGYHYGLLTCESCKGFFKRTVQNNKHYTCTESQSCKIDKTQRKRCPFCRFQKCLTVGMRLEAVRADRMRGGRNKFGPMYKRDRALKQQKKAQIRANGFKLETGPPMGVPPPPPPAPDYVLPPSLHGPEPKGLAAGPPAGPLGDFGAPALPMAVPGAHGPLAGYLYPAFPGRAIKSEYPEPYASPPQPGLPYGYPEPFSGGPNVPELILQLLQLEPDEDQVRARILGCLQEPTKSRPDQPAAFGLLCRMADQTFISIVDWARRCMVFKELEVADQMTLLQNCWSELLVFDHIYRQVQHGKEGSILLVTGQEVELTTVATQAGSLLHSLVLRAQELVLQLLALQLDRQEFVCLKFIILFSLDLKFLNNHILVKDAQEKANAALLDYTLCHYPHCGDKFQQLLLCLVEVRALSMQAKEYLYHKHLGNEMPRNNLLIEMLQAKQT

[24] = VP16 transactivation reporter inhibitors, counter-screen for LRH-1 inverse agonist project, cell-based, luminescence, high throughput (AID 651615; in the data active means inhibition above about 33%); conditions: Gal4-VP16 luciferase reporter cells, at 3.6 µM, hits give high values
[25] = target: Galanin receptor type 2 (Homo sapiens) (UniProt O43603); assay: GALR2 antagonists, retest of hits, confirmation, cell-based (AID 866; in the data active means inhibition above about 27%;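 further: cells stimulated with galanin at about its EC80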); conditions: GALR2-expressing cells, antagonist mode, at 4 µM, hits give high values
[26] = inhibitors of NFAT-driven beta-lactamase reporter, confirmation, counter-screen for GALR2 antagonist project, CHO NFAT-bla cells, FRET readout (AID 867;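 active means inhibition above the mean inhibition across tested compounds plus 3 SD, cut at about 27% in these data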;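 further: 0% = 500 nM thapsigargin stimulated wells and 100% = unstimulated BSA only wells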); conditions: thapsigargin-stimulated, at 4.2 µM, hits give high values
[27] = target: Serine protease HTRA1 (Homo sapiens) (UniProt Q92743); assay: HTRA1 protease inhibitors, retest, confirmation, biochemical, fluorescence polarization (AID 540248;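 active means mean inhibition over three repeats above a set limit taken from the earlier primary screen, cut at about 37% in these data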;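 further: 0% = HTRA1 with DMSO and 100% = wells lacking HTRA1; inhibitors block probe binding so polarization drops and inhibition rises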); conditions: recombinant HTRA1, FP-rhodamine activity-based probe, at 5.96 µM, hits give high values
[28] = target: Sphingosine 1-phosphate receptor 4 (Homo sapiens) (UniProt O95977); assay: S1P4 receptor antagonists, human, confirmation, cell-based (AID 1524; in the data active means inhibition above about 30%); conditions: S1P4-expressing cell line, antagonist mode, reporter read-out; at 4.98 µM; hits give high values
[29] = target: Sphingosine 1-phosphate receptor 1 (Homo sapiens) (UniProt P21453); assay: S1P1 receptor antagonists, human, counter-screen for S1P4 antagonist project, cell-based (AID 1564; in the data active means inhibition above about 40%;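 further: receptor stimulated with S1P near its EC80; 0% = agonist stimulated wells and 100% = vehicle only wells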); conditions: cell-based S1P1 antagonist counterscreen, at 4.98 µM, hits give high values

Cc1ccc(NC(=O)CN(C)CC(=O)Nc2cccc(F)c2)cc1[N+](=O)[O-]
inactive: inhibition [1] 35.9% | inhibition [6] 1.63%
active: inhibition [2] 13% | inhibition [3] 19.3% | inhibition [4] 74.5% | inhibition [5] 86.7% | inhibition [7] 51.8%

O=C(Nc1cccc(S(=O)(=O)Nc2ccc(Cl)cc2)c1)c1ccc2c(c1)OCCO2
active: inhibition [1] 55.6% | inhibition [2] 15.4% | inhibition [3] 17.7% | inhibition [7] 42.2%
inactive: inhibition [6] -4.16%

N=C(N)SCc1cccc2ccccc12
active: inhibition [3] 19.2%
inactive: inhibition [1] 31.7% | inhibition [2] 4.87% | inhibition [6] 6.09% | inhibition [7] 20.6%

CC(C(=O)N1CCOCC1)N1c2cccc3cccc(c23)S1(=O)=O (stereo not given)
inactive: activation [8] -0.94% | activation [9] 1.12% | activation [10] 1.88%

CC(C)(CNC(=O)c1ccc(Cl)c(S(=O)(=O)N2CCc3ccccc3C2)c1)N1CCOCC1
inactive: inhibition [3] 9% | inhibition [11] 7.77% | inhibition [6] 0.6%
active: inhibition [1] 57.1% | inhibition [2] 13.4% | inhibition [12] 32.8% | inhibition [7] 38.9%

CCCOc1ccc(C(=O)NCCc2ccccc2)cc1
active: activation [14] 7.43% | activation [15] 14.1%
inactive: inhibition [1] 11.6% | inhibition [2] -7.27% | inhibition [3] -61.1% | activation [13] 1.59% | activation [16] 0.6%

O=C(CSc1c2c(nc3ccc(Cl)cc13)CCCC2)NCc1ccco1
inactive: activation [8] 19.2% | activation [9] 15.5% | activation [10] 14.4%

Cc1csc(SCC(=O)Nc2sccc2C#N)n1
inactive: inhibition [1] 7.4% | inhibition [2] -23.8% | inhibition [3] -80.2% | activation [13] 1.59%
active: activation [14] 10.3%

COc1ccc(Nc2ncc(F)c(N3CCOCC3)n2)cc1
active: activation [15] 16.1%
inactive: inhibition [1] 3.37% | inhibition [2] -21.5% | inhibition [3] -107% | activation [16] 1%

NC(=O)CSc1oc(-c2cccs2)nc1S(=O)(=O)c1ccccc1
active: activation [8] 40.9% | activation [9] 34.8% | activation [10] 26.5%

CCCc1ccc(-c2csc(NC(=O)Cc3cccs3)n2)cc1
inactive: inhibition [1] 34.2% | inhibition [2] 4.13% | inhibition [3] 4.43% | inhibition [6] -25% | inhibition [7] 15.2%
active: inhibition [17] 32.7% | inhibition [18] 31.1%

Cc1nc2ccccc2cc1OCc1ccc(F)cc1
active: inhibition [1] 61.5% | inhibition [4] 82.5% | inhibition [7] 38%
inactive: inhibition [2] 6.3% | inhibition [3] 5.63% | inhibition [5] 70.5% | inhibition [6] -26.8%

O=c1c2c(nc3cc(-c4cccc(Cl)c4)[nH]n13)CCCC2
active: activation [14] 9.19% | activation [15] 13.8%
inactive: inhibition [1] 21.9% | inhibition [2] -3.1% | inhibition [3] -108% | activation [13] 1.76% | activation [16] 1.15%

c1coc(CNc2ncnc3ccccc23)c1
inactive: inhibition [1] 40.4% | inhibition [5] 56.3% | inhibition [6] 4.88%
active: inhibition [2] 15.2% | inhibition [3] 30.5% | inhibition [4] 71.1% | inhibition [7] 40.9%

CCOc1ccc(-c2nnc(-c3ccco3)o2)cc1
inactive: inhibition [3] -56.6% | activation [16] 0.7%
active: inhibition [1] 43.7% | inhibition [2] 13.6% | activation [15] 15.5%

COc1cccc(-c2nc3cc(C)ccc3o2)c1
active: activation [14] 16.7%
inactive: inhibition [1] 1.5% | inhibition [2] -23.8% | inhibition [3] -109% | activation [13] 2.33%

COc1ccc(S(=O)(=O)Nc2ccc3oc(C)c(C(C)=O)c3c2)cc1
active: inhibition [2] 13.4% | inhibition [3] 20.4% | inhibition [4] 93% | inhibition [5] 79.4%
inactive: inhibition [1] 32.3% | inhibition [6] 1.7% | inhibition [7] 20.7%

COc1ccccc1Oc1ccc(S(=O)(=O)Nc2cccnc2)cc1
inactive: inhibition [1] 33% | inhibition [2] 5.8% | inhibition [3] 8.77%
active: inhibition [4] 95.5% | inhibition [5] 75.8%

Cc1ccc(S(=O)(=O)Nc2ccc3ncccc3c2)cc1
active: inhibition [3] 18% | inhibition [4] 89.4% | inhibition [5] 74.4% | inhibition [22] 47.2%
inactive: inhibition [1] 42.9% | inhibition [2] 3.83% | inhibition [19] -9.28% | inhibition [20] 5.01% | inhibition [21] 14.9% | inhibition [23] 36.3% | inhibition [24] 18.1%

O=C(Nc1ccc(CSc2ccccc2)cc1)c1ccc(CN2CCOCC2)cc1
inactive: inhibition [3] 10.4% | inhibition [6] -2.4%
active: inhibition [1] 83.7% | inhibition [2] 33.3% | inhibition [21] 28.7% | inhibition [22] 65.5% | inhibition [23] 63% | inhibition [24] 54.8% | inhibition [7] 65.8%

Cn1c(CN2CCOCC2)nc2cc(NC(=O)c3ccc(Cl)cc3)ccc21
inactive: inhibition [3] -12% | inhibition [6] -24.2% | inhibition [7] 24.5%
active: inhibition [1] 65% | inhibition [2] 16.1%

c1ccc2[nH]c(-c3nc4ccccc4[nH]3)nc2c1
active: inhibition [27] 58.4%
inactive: inhibition [25] 21.3% | inhibition [26] 8.39% | inhibition [1] 5.87% | inhibition [2] -30% | inhibition [3] -97.2% | activation [13] 1.09% | activation [14] 4.57%

CCc1c(C)nc2cc(-c3cccs3)[nH]n2c1=O
inactive: inhibition [28] 5.18% | inhibition [29] 12.8%
